What is called AC50 is the midpoint of the concentration-response curve, whichever way the signal moves.

Common to all, as to details: mRNA level, 48 h; actives raise or lower the signal
Read-out in experiment [1]: Tumor necrosis factor receptor superfamily member 6 (Homo sapiens) (UniProt P25445)
Nature of the experiment: LTEA_HepaRG_FAS: Life Technologies and Expression Analysis (LTEA) Assay for Fas cell surface death receptor (FAS) using HepaRG (AID 2283447). An outline of the steps:
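Differentiated HepaRG cells in serum-free induction medium were exposed 48 h to 8 half-log concentrations up to 100 uM in 0.5% DMSO, in duplicate. FAS mRNA was measured by qRT-PCR normalised to ACTB, GAPDH and POLR2A; bidirectional fit versus DMSO.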

Read-out in experiment [2]: Fatty acid synthase (Homo sapiens) (UniProt P49327)
Nature of the experiment: LTEA_HepaRG_FASN: Life Technologies and Expression Analysis (LTEA) Assay for Fatty Acid Synthase (FASN) using HepaRG (AID 2283448).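 As to AC50: differentiated human HepaRG liver cells in serum-free induction medium.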 An outline of the steps: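 Cells were plated, cultured 48 h, switched to serum-free induction medium, then dosed in duplicate (max 100 uM, half-log dilutions, 0.5% DMSO) for 48 h. RNA was then isolated and FASN quantified by qRT-PCR.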

Read-out in experiment [3]: Cyclin D2 (CCND2), CCND2 (gene 894)
Nature of the experiment: LTEA_HepaRG_CCND2: Life Technologies and Expression Analysis (LTEA) Assay for Cyclin D2 (CCND2) using HepaRG (AID 2283449).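 Also: CCND2 transcript measured by TaqMan qRT-PCR and normalised to three housekeeping genes.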 An outline of the steps:
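HepaRG, 48 h dosing, 8-pt half-log curve from 100 uM, 0.5% DMSO; duplicate wells. Readout: CCND2 transcript by microfluidic qRT-PCR, housekeeping-normalised; bidirectional fit vs DMSO baseline.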

Read-out in experiment [4]: Cyclin Dependent Kinase Inhibitor 1A (CDKN1A), CDKN1A (gene 1026)
Nature of the experiment: LTEA_HepaRG_CDKN1A: Life Technologies and Expression Analysis (LTEA) Assay for Cyclin Dependent Kinase Inhibitor 1A (CDKN1A) using HepaRG (AID 2283450). An outline of the steps:
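Expression quantified by Fluidigm qRT-PCR with ACTB, GAPDH and POLR2A normalization, fitted bidirectionally against 0.5% DMSO. Cells: HepaRG, plated 48 h then treated 48 h in serum-free induction medium, top concentration 100 uM with half-log dilutions.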

Read-out in experiment [5]: Cyclin D1 (CCND1), CCND1 (gene 595)
Nature of the experiment: LTEA_HepaRG_CCND1: Life Technologies and Expression Analysis (LTEA) Assay for Cyclin D1 (CCND1) using HepaRG (AID 2283451). An outline of the steps: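 Expression of CCND1 was quantified by qRT-PCR on Fluidigm arrays using ACTB, GAPDH and POLR2A as reference genes. HepaRG cultures, plated 48 h beforehand, were dosed for 48 h at up to 100 uM (half-log, 8 points) in 0.5% DMSO.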

Read-out in experiment [6]: catalase (CAT), CAT (gene 847)
As to the kind of experiment: LTEA_HepaRG_CAT: Life Technologies and Expression Analysis (LTEA) Assay for catalase (CAT) using HepaRG (AID 2283452).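 As to AC50: TaqMan qRT-PCR signal normalized to ACTB GAPDH and POLR2A housekeeping genes.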 An outline of the steps:
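HepaRG cells in serum-free induction medium, 0.5% DMSO vehicle, exposed 48 h in duplicate over 8 half-log concentrations from 100 uM. CAT mRNA measured by qRT-PCR, normalized to ACTB, GAPDH, POLR2A; bidirectional fit versus DMSO.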

Read-out in experiment [7]: flavin-containing dimethylaniline monooxygenases 3 (FMO3), FMO3 (gene 2328)
Nature of the experiment: LTEA_HepaRG_FMO3: Life Technologies and Expression Analysis (LTEA) Assay for flavin-containing dimethylaniline monooxygenases 3 (FMO3) using HepaRG (AID 2283453).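 As to AC50: differentiated human HepaRG liver cells in serum-free induction medium; FMO3 transcript by TaqMan qRT-PCR normalized to ACTB GAPDH and POLR2A.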 An outline of the steps: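 FMO3 transcript quantified by TaqMan qRT-PCR against three housekeeping genes after 48 h chemical exposure of HepaRG cells. Eight-point half-log series, top 100 uM, 0.5% DMSO vehicle; phenobarbital 1mM induction control; up- or down-regulation fitted.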

Read-out in experiment [8]: Cytochrome P450 (CYP1A1), CYP1A1 (gene 1543)
Nature of the experiment: LTEA_HepaRG_CYP1A1: Life Technologies and Expression Analysis (LTEA) Assay for Cytochrome P450 (CYP1A1) using HepaRG (AID 2283454). An outline of the steps:
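CYP1A1 transcript levels measured by Fluidigm qRT-PCR against three housekeeping genes, 48 h after chemical dosing of human HepaRG cells (highest concentration 100 uM, half-log steps, 0.5% DMSO vehicle). Gain or loss of signal fitted relative to DMSO.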

Read-out in experiment [9]: CFLAR gene, CFLAR (gene 8837)
As to the kind of experiment: LTEA_HepaRG_CFLAR: Life Technologies and Expression Analysis (LTEA) Assay for CFLAR gene using HepaRG (AID 2283455). An outline of the steps:
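qRT-PCR read-out (Fluidigm/TaqMan) of CFLAR mRNA, normalized to three housekeeping genes, in differentiated human HepaRG cells after 48 h chemical exposure; 8-point half-log series from 100 uM in 0.5% DMSO; bidirectional curve fitting versus DMSO.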

Calls of active or inactive are those of the source. The calls were made as follows: active = hit-call score of the fitted dose curve at least 0.9, where 1 is the maximum; inactive = score below 0.9.

Chain of Fatty acid synthase (Homo sapiens) (P49327 whole entry, looked up): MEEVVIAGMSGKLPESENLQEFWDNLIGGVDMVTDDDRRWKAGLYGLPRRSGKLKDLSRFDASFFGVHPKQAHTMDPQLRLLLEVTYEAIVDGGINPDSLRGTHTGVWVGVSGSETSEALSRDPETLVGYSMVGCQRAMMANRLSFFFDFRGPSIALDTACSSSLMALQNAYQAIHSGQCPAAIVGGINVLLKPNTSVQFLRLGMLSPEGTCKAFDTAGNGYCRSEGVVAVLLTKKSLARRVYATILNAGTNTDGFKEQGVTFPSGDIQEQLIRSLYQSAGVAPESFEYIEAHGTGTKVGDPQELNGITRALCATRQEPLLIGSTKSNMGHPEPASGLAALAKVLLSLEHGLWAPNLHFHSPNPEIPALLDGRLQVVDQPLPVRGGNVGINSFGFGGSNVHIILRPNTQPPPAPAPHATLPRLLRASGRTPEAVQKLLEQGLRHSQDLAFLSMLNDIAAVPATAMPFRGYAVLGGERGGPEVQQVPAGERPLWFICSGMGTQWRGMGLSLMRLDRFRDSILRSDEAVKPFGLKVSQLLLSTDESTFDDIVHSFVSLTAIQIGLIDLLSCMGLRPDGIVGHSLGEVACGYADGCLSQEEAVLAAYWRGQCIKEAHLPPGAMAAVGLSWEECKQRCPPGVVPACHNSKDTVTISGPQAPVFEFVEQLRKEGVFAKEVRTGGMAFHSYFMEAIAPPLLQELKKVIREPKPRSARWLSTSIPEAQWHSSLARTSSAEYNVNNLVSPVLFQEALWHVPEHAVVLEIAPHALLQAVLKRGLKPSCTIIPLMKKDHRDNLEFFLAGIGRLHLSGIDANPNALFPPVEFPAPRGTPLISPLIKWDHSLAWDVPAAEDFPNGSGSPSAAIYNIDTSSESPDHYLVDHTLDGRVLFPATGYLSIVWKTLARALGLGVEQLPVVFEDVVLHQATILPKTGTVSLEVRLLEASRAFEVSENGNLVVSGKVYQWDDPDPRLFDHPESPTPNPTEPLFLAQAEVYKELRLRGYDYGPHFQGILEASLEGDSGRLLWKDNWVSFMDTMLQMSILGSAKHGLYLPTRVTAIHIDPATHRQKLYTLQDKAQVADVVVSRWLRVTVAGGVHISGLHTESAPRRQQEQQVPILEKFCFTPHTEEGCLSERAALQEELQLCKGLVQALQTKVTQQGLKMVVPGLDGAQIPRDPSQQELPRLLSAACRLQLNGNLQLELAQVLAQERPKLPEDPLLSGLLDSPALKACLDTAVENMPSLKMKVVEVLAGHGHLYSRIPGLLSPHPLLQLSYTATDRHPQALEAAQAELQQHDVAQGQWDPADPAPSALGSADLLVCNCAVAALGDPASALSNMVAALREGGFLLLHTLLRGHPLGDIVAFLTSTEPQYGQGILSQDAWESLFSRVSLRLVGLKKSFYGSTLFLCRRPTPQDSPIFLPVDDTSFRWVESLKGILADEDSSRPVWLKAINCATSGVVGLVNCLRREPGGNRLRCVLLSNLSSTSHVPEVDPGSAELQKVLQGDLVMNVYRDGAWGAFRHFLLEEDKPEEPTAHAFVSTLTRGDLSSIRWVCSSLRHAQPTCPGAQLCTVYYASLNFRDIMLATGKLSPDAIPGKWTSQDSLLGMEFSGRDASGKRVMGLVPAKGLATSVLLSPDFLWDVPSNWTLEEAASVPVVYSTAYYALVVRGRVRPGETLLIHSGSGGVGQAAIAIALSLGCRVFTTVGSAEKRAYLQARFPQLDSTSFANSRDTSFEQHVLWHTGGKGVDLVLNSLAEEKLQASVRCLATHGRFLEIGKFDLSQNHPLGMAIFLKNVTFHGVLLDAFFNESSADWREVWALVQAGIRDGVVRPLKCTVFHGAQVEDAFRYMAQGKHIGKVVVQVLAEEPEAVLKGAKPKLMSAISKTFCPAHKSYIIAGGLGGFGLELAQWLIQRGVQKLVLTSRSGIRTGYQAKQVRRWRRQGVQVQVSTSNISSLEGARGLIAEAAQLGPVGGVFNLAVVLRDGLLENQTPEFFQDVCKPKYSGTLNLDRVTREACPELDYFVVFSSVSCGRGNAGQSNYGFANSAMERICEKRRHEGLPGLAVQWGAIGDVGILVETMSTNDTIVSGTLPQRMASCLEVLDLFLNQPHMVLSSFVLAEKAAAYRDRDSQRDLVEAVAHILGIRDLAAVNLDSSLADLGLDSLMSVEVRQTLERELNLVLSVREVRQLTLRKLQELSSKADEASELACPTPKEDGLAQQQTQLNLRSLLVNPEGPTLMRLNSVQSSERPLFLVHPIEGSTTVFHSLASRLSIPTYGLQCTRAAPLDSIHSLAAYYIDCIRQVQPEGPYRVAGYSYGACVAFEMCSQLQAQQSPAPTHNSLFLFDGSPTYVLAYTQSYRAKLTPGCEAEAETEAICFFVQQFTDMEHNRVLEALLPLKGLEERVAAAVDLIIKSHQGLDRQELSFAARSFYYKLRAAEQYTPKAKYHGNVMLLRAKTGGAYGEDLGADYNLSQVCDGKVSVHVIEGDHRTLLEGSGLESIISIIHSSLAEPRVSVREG

In the case of `CCCCCCCCCCCCCCCCOS(=O)(=O)O`, the result in [1], in experiment [2], in experiment [3], in experiment [4], in experiment [5] and in experiment [6] was inactive. For the same compound, the result in experiment [7] and in experiment [9] was inactive. For the same compound, the AC50 in experiment [8] is 14.9 µM (active).

As to `Cn1c(=O)c2[nH]cnc2n(C)c1=O`, the outcome in experiment [1], in experiment [2], in experiment [3], in experiment [4], in [5] and in [6] was inactive. Also, the compound was called inactive in [7] and in experiment [9].

For the compound `COCc1nnc(-c2ccc[n+]([O-])c2)n1-c1c(Cl)c(Cl)cc2[nH]c(=O)c(=O)[nH]c12`, the result in experiment [1], in [2], in [3], in experiment [4], in [6] and in [7] was inactive. For the same compound, the compound was classed as inactive in experiment [9]. Further, the AC50 in experiment [8] is 50 µM (active).

Turning to `OC[C@H]1O[C@@H]2O[C@H]3[C@H](O)[C@@H](O)[C@@H](O[C@H]4[C@H](O)[C@@H](O)[C@@H](O[C@H]5[C@H](O)[C@@H](O)[C@@H](O[C@H]6[C@H](O)[C@@H](O)[C@@H](O[C@H]7[C@H](O)[C@@H](O)[C@@H](O[C@H]1[C@H](O)[C@H]2O)O[C@@H]7CO)O[C@@H]6CO)O[C@@H]5CO)O[C@@H]4CO)O[C@@H]3CO`, the call in experiment [1], in experiment [2], in experiment [3], in experiment [4], in experiment [6] and in experiment [7] was inactive. Moreover, in experiment [9], the compound was classed as inactive.

For the compound `NC(N)=O`, the outcome in [1], in [2], in [3], in [4], in experiment [6] and in [7] was inactive. The call in experiment [9] was inactive.

Regarding `O=C(O)c1cccc(C(=O)O)c1`, the result in experiment [1], in [2], in experiment [3], in experiment [4], in experiment [6] and in experiment [7] was inactive. Moreover, the result in experiment [9] was inactive.

As to `OC[C@H]1O[C@@](CO)(O[C@H]2O[C@H](CO)[C@@H](O)[C@H](O)[C@H]2O)[C@@H](O)[C@@H]1O`, the compound was called inactive in experiment [1], in [2], in experiment [3], in experiment [4], in experiment [6] and in experiment [7]. For the same compound, the compound was called inactive in experiment [9].

In the case of `CCCCCCCC/C=C\CCCCCCCC(=O)OC[C@@H](O)[C@H]1OC[C@H](O)[C@H]1O`, the outcome in experiment [1], in experiment [2], in [3], in experiment [4], in [6] and in experiment [7] was inactive. For the same compound, the result in [9] was inactive.

As to `CCOC(N)=O`, the compound was classed as inactive in [1], in experiment [2], in experiment [3], in experiment [4], in experiment [5] and in experiment [6]. Also, the compound was called inactive in experiment [7] and in [9].

In the case of `COS(C)(=O)=O`, the compound was called inactive in [1], in experiment [2], in [3], in [4], in experiment [6] and in [7]. Moreover, the outcome in experiment [8] and in [9] was inactive.

With `c1ccc2ncccc2c1`, the compound was classed as inactive in experiment [1], in [2], in experiment [3], in [4], in [6] and in experiment [7]. Also, the compound was called inactive in experiment [9].

For `CCCC(CCC)C(=O)O`, the compound was classed as inactive in experiment [1], in experiment [2], in [3], in [4], in experiment [6] and in [7]. Besides, the result in [9] was inactive.

`CC1(C)C(=O)N(Cl)C(=O)N1Cl`: the compound was called inactive in [1], in experiment [2], in [3], in [4], in experiment [6] and in experiment [7]. The outcome in experiment [9] was inactive.

Consider `NC(=O)N1c2ccccc2C=Cc2ccccc21`, for which the compound was called inactive in experiment [1], in experiment [2], in experiment [4], in experiment [5], in experiment [6] and in experiment [7]. Besides, the call in experiment [8] and in experiment [9] was inactive.

Regarding `CCCc1ccccc1`, the compound was classed as inactive in [1], in experiment [2], in experiment [4], in [6], in [7] and in [9].

For the compound `CNC(C)=O`, the compound was called inactive in experiment [1], in [2], in [3], in experiment [4], in experiment [6] and in experiment [7]. In experiment [9], the result was inactive. Besides, the AC50 in experiment [8] was 75.2 µM (active).

On to `COc1cc(C(C)C)c2c(c1)S(=O)(=O)N(COc1cc(=O)n3cccc(OCCN4CCCCC4)c3n1)C2=O`, for which the outcome in [1] and in experiment [4] was inactive. In addition, the AC50 in experiment [2] was 20.7 µM (active); in experiment [6], 19.4 µM (active); in [7], 23 µM (active); in experiment [9], 19.5 µM (active).

For `CCCCCCCCCC`, the call in experiment [1], in experiment [2], in experiment [3], in [4], in experiment [6] and in experiment [7] was inactive. In addition, in experiment [9], the compound was classed as inactive. For the same compound, the AC50 in [8] is 50 µM (active).
